Results filed as inconclusive are left out. Active and inactive are the calls of the source. Calls follow the shape of the dose curve; as a rule, active = well fitted curve in the direction sought with a large enough effect; inconclusive = small, poorly fitted or top-dose-only effect, or effect the other way, or another doubt; inactive = no such curve, though single readings can be large or run the other way.
Target: Alpha-galactosidase A (Homo sapiens) (UniProt P06280)
Assay: Confirmation of Inhibitors of Human alpha-Galactosidase Using Spleen Homogenate; also: 0% is about no effect
Conditions: alpha-galactosidase enzyme activity; series mostly up to 56.2 µM; activity change: at the top concentration
In short: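 AC50 values come from Hill-equation fits of normalised 4-methylumbelliferone fluorescence (365/440 nm, read after NaOH/glycine stop). Enzyme source: spleen homogenate; substrate 1 mM final; pH 5.0 citrate buffer; 40 min at 37C; compound titration 0.5 nM–58 uM.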

Sequence of Alpha-galactosidase A (Homo sapiens) (P06280 32-429 limits assumed): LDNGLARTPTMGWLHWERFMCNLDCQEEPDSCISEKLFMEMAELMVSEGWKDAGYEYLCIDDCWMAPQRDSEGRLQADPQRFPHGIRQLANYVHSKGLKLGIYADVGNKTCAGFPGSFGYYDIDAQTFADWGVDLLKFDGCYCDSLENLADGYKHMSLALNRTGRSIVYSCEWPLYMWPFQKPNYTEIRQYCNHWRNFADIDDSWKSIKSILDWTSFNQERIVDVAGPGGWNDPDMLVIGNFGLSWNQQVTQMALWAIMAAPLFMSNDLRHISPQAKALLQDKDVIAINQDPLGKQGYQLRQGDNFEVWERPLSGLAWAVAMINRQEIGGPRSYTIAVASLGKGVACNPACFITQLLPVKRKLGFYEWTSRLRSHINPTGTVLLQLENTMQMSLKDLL

Activity change, inactive:
O=C1CC(N2CCN(c3cccc(C(F)(F)F)c3)CC2)C(=O)N1c1ccc(F)cc1 (centres undefined) -6.67% [at 23.6 µM]
COc1cccc(S(=O)(=O)N2CCOCC2)c1 9.2%
CCOc1c(Cl)cc(CNc2ccc3[nH]c(=O)[nH]c3c2)cc1OC -5.26%
Cc1c(C#N)c(N)nc2c3c(sc12)NC(=O)CC3c1ccc(Cl)cc1 (centres undefined) 8.86%
COc1ccccc1N1CCN(C(c2cccs2)C(C)NC(=O)c2cccs2)CC1 (centres undefined) 0.409% [at 23.6 µM]
Cn1c(-c2ccco2)nc2cc3ccccc3cc21 14.9% [at 23.6 µM]
CN1CCN(S(=O)(=O)c2ccccc2)CC1 10.6%
COc1cc(/C=C/c2ccc3ccccc3n2)cc(OC)c1O -0.216%
CC1CC(C)CN(CC(=O)N2c3ccccc3CCc3ccccc32)C1 (centres undefined) -3.83%
CCc1sc(-c2cc3cc(Cl)ccc3oc2=O)nc1-c1ccccc1 26%
COc1ccc(NC(=O)CC2Nc3cc(C)c(C)cc3NC2=O)c([N+](=O)[O-])c1 (centres undefined) -2.6%
Cc1nc(-n2nnc(CO)c2CO)nc2c1CCC2 8.66%
COc1ccc2nc3c(cc2c1)Cn1c-3nc2ccccc2c1=O 21%
COCCn1c(=NC(=O)c2ccc3c(c2)OCO3)c(C#N)cc2c(=O)n3cccc(C)c3nc21 2.06% [at 23.6 µM]
Cc1ccc(S(=O)(=O)N(C)C)cc1NC(=O)COC(=O)Cc1ccc(Br)cc1 2.93%
O=S(=O)(c1ccc(O)cc1)N1CCOCC1 -2.33%
O=c1oc2ccc(Br)cc2cc1-c1nc2c(s1)CCc1ccccc1-2 -6.87%
CCOC(=O)N1CCN(c2cc(N(C)CCO)c([N+](=O)[O-])c3nonc23)CC1 1.32%
Cc1ccc(CCNC(=O)CNC(=S)N(Cc2ccccc2)Cc2cccnc2)cc1 4.95%

From PubChem BioAssay AID2108 (National Center for Advancing Translational Sciences (NCATS), 2009)
